Among all 330,000 compounds or so, about 7,300 (2.2%) were called active.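 How the source made its calls: active means inhibition of at least 40%; inactive means the rest.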 The full list was thinned out, with actives kept by preference.

This experiment in a line: growth inhibitors of tim10-1 mutant yeast, primary screen, luminescence, uHTS (AID 463190).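 Further: mutant grown at 25 °C; 0% = DMSO wells with yeast and 100% = wells holding no yeast.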 Particulars: S. cerevisiae tim10-1 ts strain growth, BacTiter-Glo, 24 h; at 20 µM; stronger effect = higher value.
For the compound `Cc1cccc(NC(=S)NCCN(C2CCCCC2)C2CCCC2)c1`, the inhibition – broadly, the drop in the measured response relative to a control, in per cent – is 28.1% (inactive). `O=C(Cc1ccccn1)c1ccc(O)cc1O`: the inhibition was 4.18% (inactive). With `CC1CCN(S(=O)(=O)c2ccc3c(ccn3CC(=O)O)c2)CC1`, the inhibition was 6.77% (inactive). Regarding `CCOc1ccc(NC(=O)N(CCC(C)C)C(C)c2ccco2)cc1` (centres undefined), the inhibition is 15.1% (inactive). As for `COc1cc(SC)ccc1C(=O)NCCOc1ccccc1Cl`, the inhibition was 20% (inactive).

Take `CCCCn1c(SCC(=O)N2CCOCC2)nc2c1c(=O)n(C)c(=O)n2C`: the inhibition is 0.276% (inactive). `Cc1ccsc1C(=O)NCCc1ccco1`: the inhibition was -19% (inactive).

As to `CC(C)(C)Cc1nnc(NC(=O)c2cc(-c3ccccc3)nc3ccccc23)s1`, the inhibition was 23.3% (inactive). As to `CSC(=S)N/N=C/c1c[nH]c2ccccc12`, the inhibition is 54.2% (active). Under `CCN(CC(=O)NCc1cccs1)c1nnnn1-c1ccccc1` stands -19.2% (inactive). `Cc1ccc(S(=O)(=O)NC(C(=O)N2CCOCCOCCOCCOCC2)c2ccccc2)cc1` (centres undefined): the inhibition is 40.5% (active). As to `CC(=O)Cc1nsc(NC(=O)c2ccc(Cl)cc2Cl)n1`, the inhibition is 36.5% (inactive). As for `CCOc1ccccc1Nc1nnc(SCC(=O)Nc2cc(C)on2)s1`, the inhibition was 14.3% (inactive). Turning to `COc1ccc(CCNCc2c(-c3ccccc3)n(C)c3ccccc23)cc1`, the inhibition is 40.2% (active).

`COc1ccc(NC(=O)c2cc3nc(-c4ccccc4)cc(C)n3n2)cc1OC`: the inhibition is 51.1% (active). In the case of `COc1cccc2c1OCC1COc3c(c(=O)n(C)c(=O)n3C)C21` (centres undefined) it was -6.86% (inactive); in that of `N#C/C(=C\c1ccc(O)c(O)c1)C(=O)NCc1ccccc1`, -4.07% (inactive). Regarding `CCCC(O)(CCC)C(=O)NN(C(=O)CCl)c1cccc(C)c1`, the inhibition was 31.5% (inactive). In the case of `CC1=C(C(N)=O)C(c2ccc(Br)cc2)n2ncnc2N1` (centres undefined) it was 10.7% (inactive); in that of `COc1ccccc1C1C(C#N)=C(N)Oc2c1c(-c1ccccc1)nn2-c1ccccc1` (centres undefined), 40.7% (active). On to `O=C1C=CC(=O)N1c1ccc(N2CCCCC2)cc1`, for which the inhibition is 93% (active). Take `O=C(N/N=C\c1cccc(Br)c1)c1ccccc1-n1cccc1`: the inhibition is 57.6% (active). For `CCOC(=O)CN1CC23C=CC(O2)C(C(=O)Nc2ccc(F)cc2)C3C1=O` (centres undefined), the inhibition is 3.99% (inactive).

`O=C(Nc1ccccc1)c1ccc2c(c1)OCCCO2`: the inhibition is 5.55% (inactive).

`O=[N+]([O-])c1cccc(/C=N/Nc2ncc(Br)cn2)c1`: the inhibition was -23.5% (inactive). In the case of `O=C(CNS(=O)(=O)c1ccccc1)NCC(=O)OCc1ccccc1F`, the inhibition was 9.03% (inactive). For the compound `Nn1c(SCC(=O)NC2CCCC2)nnc1-c1ccccc1F`, the inhibition is -11.7% (inactive). In the case of `O=C(c1ccc(CSc2ccccc2)cc1)N1CCCCCC1` it was 42.3% (active); in that of `COCCCNS(=O)(=O)c1cccc(S(=O)(=O)c2cccc(S(=O)(=O)NCCCOC)c2)c1`, 2.99% (inactive).

Take `COc1ccc(/C=C2\SC(=S)N(CCC(=O)Nc3cccc(C(=O)O)c3)C2=O)cc1OC`: the inhibition was 21.8% (inactive). For the compound `Cc1ccc(S(=O)(=O)NCC2CCC(C(=O)N3CCOCC3)CC2)cc1` (centres undefined), the inhibition is 9.53% (inactive). As to `Cc1ccc(NC(=O)Cc2nc(COC(=O)C(C)NS(=O)(=O)c3ccc(C)cc3)cs2)cc1` (centres undefined), the inhibition was 15.7% (inactive). In the case of `Cc1ccc(Cl)c(NC(=O)CN2CCN(C=O)CC2)c1`, the inhibition is -10.1% (inactive). Consider `Cc1cc(C)cc(NC(=O)CCN2C(=O)c3ccccc3C2=O)c1`, for which the inhibition is 15.2% (inactive). Under `Cc1ccc(C)c(N2CCN(C(=O)CCc3nc(-c4cccc(C(F)(F)F)c4)no3)CC2)c1` stands 17.8% (inactive); under `CCCCN(CCCC)CC(O)Cn1c2ccccc2c(=O)c2ccccc21` (centres undefined), 14.3% (inactive). For the compound `CCOc1ccc(C(C)=O)cc1CSc1nnc(-c2ccncc2)n1CCOC`, the inhibition is 22.6% (inactive). Consider `Cc1cc(C)nc(S/C=C/C(=O)c2ccccc2)n1`, for which the inhibition was 62.9% (active). On to `COc1ccc(-n2cnc3cc(NCc4ccco4)ccc32)cc1`, for which the inhibition was 22% (inactive).

As to `Cc1ccc(S/C(=N\S(=O)(=O)c2ccc(Cl)cc2)c2ccccc2)cc1`, the inhibition is 41.3% (active). For `N/C(=N\OC(=O)CC1CCCCC1)c1ccccc1`, the inhibition was 49.3% (active). In the case of `CC(C)CNS(=O)(=O)c1ccc(CCC(=O)NCc2ccc(Cl)cc2)cc1`, the inhibition was 8.22% (inactive). For the compound `CC1CCCCN1CC(=O)NCc1ccc2c(c1)OCO2` (centres undefined), the inhibition was 4.67% (inactive). Regarding `O=C(Nc1cccc(Cl)c1)c1cc(S(=O)(=O)N2CCCCC2)c[nH]1`, the inhibition was -3.59% (inactive). Under `Cc1ccc(S(=O)(=O)NCCC(=O)NCc2ccc(Cl)cc2)cc1C` stands 8.85% (inactive). Turning to `COc1ccc(CNC(=O)CCn2cccc2)cc1`, the inhibition is 9.29% (inactive). With `CCC1(CC)NC(=O)N(Cc2nc3ccccc3s2)C1=O`, the inhibition is 9.64% (inactive). Under `CCCN=C1N(C)C[C@@H]2[C@@H]3C(=O)N(Cc4ccccc4)C(=O)[C@@H]3[C@](C)(C(=O)OC)N12` stands 0.857% (inactive). As for `C/C(=N\OC(=O)c1ccccc1)c1c(C)nc2cc(C)ccn12`, the inhibition was 5.99% (inactive). As to `Cc1ccnc(N2CCN(C(=O)CSc3nc4ccccc4nc3N3CCCCC3)CC2)c1`, the inhibition is 2.78% (inactive). Consider `N#CCOc1ccc(C2=NO[C@@H]3[C@@H]4C[C@@H]([C@H]5C(=O)N(c6ccc7c(c6)OCO7)C(=O)[C@@H]45)[C@H]23)cc1`, for which the inhibition was 18.3% (inactive).

Regarding `O=C(Nc1nnc(SCc2c(Cl)cccc2Cl)s1)c1cccc([N+](=O)[O-])c1`, the inhibition was -2.85% (inactive). In the case of `O=C(CSc1ccc2nnc(-c3ccccc3)n2n1)N1CCCc2ccccc21`, the inhibition is -0.717% (inactive). As for `CC(=O)N/C(=C\c1ccccc1)C(=O)OC(C)C(=O)N(C)c1ccccc1` (centres undefined), the inhibition was 4.65% (inactive).

With `CCCCN=C1C([N+](=O)[O-])=CC=C2C1=NC1(CCCCC1)N2O`, the inhibition was 9% (inactive). For `CS(=O)(=O)c1ccc(Cl)c(NC(=O)COC(=O)c2cccc(S(=O)(=O)N3CCCC3)c2)c1`, the inhibition was -30.8% (inactive). Regarding `Cc1ccc(SC(CC(=O)c2ccc(C(C)(C)C)cc2)C(=O)O)cc1` (centres undefined), the inhibition was 40.7% (active). Under `CC1CCCCN1C(=S)NCc1ccccc1` (centres undefined) stands -0.074% (inactive). With `Cc1cc(C)n(C(=O)c2ccc(S(=O)(=O)N3CCCC3)cc2)n1`, the inhibition was 17.6% (inactive).

Values taken from PubChem BioAssay AID463190 (Sanford-Burnham Center for Chemical Genomics, 2010).
